The values that follow come from PubChem BioAssay AID1117361 (Southern Research Institute, 2015).

The whole screen tested about 3,600 compounds, of which about 900 (25%) were called active. Only a sample is shown. Measured potencies and affinities stand elsewhere. Values without a mark were called inactive. The rule behind the calls is not given here.

In this assay the target is Protein Tat (Human immunodeficiency virus type 1 group M subtype B (isolate HXB2)) (UniProt P04608). Put plainly: HIV-1 Tat–TAR interaction blockers – biochemical, fluorescence polarization, FAM-labeled TAR RNA, counter-screen for Vif-APOBEC3G degradation inhibitor project, dose response (AID 1117361). The following applies: Tat-TAR RNA binding; series mostly up to 100 µM; inhibition: at the top concentration.
As a reminder, the inhibition is the drop in the measured response relative to a control, in per cent. On to `Cn1nc(-c2ccc(Cl)cc2)c2cc(C(=O)NCCCN3CCOCC3)sc21`, for which the “inhibition” value is 3.38%. Still for that read-out and setting: in the case of `Cn1nc(-c2ccc(Cl)cc2)c2cc(C(=O)N3CCN(C(=O)c4ccco4)CC3)sc21` it was 2.03%. Same read-out and setting: in the case of `O=C(O)CC(Cn1cnnn1)c1ccccc1` (stereo unspecified) it was 12.4%; in that of `COc1ccc(Cl)cc1N(C)C(=O)CCNC(=O)Cn1cnc2ccccc2c1=O`, 6.82%. As for `Cc1csc(=O)n1CC(=O)OCC(=O)c1ccc(Br)cc1`, the result was inactive.

Turning to `CCOc1cccc(CN2CCCC(C(=O)Nc3cccc(-n4cccn4)c3)C2)c1` (stereo unspecified), the “inhibition” value is 7.68%. For the compound `CC(=O)Nc1ccc(S(=O)(=O)Nc2nnc(C(C)C)s2)cc1`, the result was inactive. On to `N#Cc1nc(-c2ccco2)oc1N1CCN(c2ccccc2)CC1`, for which the result was inactive. For `CSc1nc(N2CCOCC2)c2c(c1C#N)CC(C)(C)OC2`, the “inhibition” value was 4.73%. Consider `CCOc1cc(S(=O)(=O)N(CC)CC)c(OCC)cc1-n1cnnn1`, for which the “inhibition” value was 5.41%. With `Cc1nnc(NC(=O)c2ccc(S(=O)(=O)N(C)Cc3ccccc3)cc2)o1`, the “inhibition” value is 3.41%. For `CC1(C)CC(Nc2ccc(Nc3ccccc3)cc2)CC(C)(C)N1`, the result was inactive. Take `CCC1=C2CC[C@H]3C(=O)NC(=O)[C@H]3[C@H]2[C@@]2(Cc3ccccc3)C(=NCC(=O)OC)OC(=O)N2C1=O`: the “inhibition” value was 1.65%. In the case of `Nc1nc(Sc2ccc([N+](=O)[O-])c3nonc23)c2[nH]cnc2n1`, the “inhibition” value was 18.4%. Regarding `Nc1nc(SCc2nc3scc(-c4ccccc4)c3c(=O)[nH]2)n[nH]1`, the “inhibition” value is 3.67%.

As to `S=c1[nH]nc(Cn2nnc3ccccc32)n1-c1ccccc1`, the result was inactive. Turning to `COc1ccccc1C(=O)Nc1ccc(-c2nnc(SCC(=O)O)n2C)cc1`, the “inhibition” value is 18.1%.

Turning to `Cc1cc(C(=O)NNC(=O)CCC2CCCCC2)c(C)o1`, the outcome was inactive.

For `Cc1cc(/C=C2\SC(=S)NC2=O)c(C)n1C`, the “inhibition” value was 4.34%.

As for `CCOC(=O)c1c(-c2cccs2)csc1NC(=O)CC(C)C`, the “inhibition” value is 5.41%.

Regarding `Cc1cc(/C=N/n2cnnc2)c(C)n1-c1cccc(Cl)c1`, the “inhibition” value was 14.9%. The same measure, in the same setting: then `Cc1ccc(-n2nc(C(=O)O)c3ccccc3c2=O)cc1C`, with 0.68%. For the compound `Cc1c(C=O)c(C=O)c(C)n1Cc1ccccc1`, the “inhibition” value was 11.6%.

In the case of `Cc1ccc(C(=O)N2CCN(c3ccccc3)CC2)cc1C`, the “inhibition” value is 10.9%. Still for that read-out and setting: then `CC(=O)C1CCN(Cc2ccccc2)CC1`, with 13%. On to `O=C(O)c1ccc(N2C(=O)c3cccnc3C2=O)cc1`, for which the call was inactive. For `O=C(OC(C(=O)NCc1cccs1)c1ccccc1Cl)c1ccco1` (stereo unspecified), the compound was called inactive. For the compound `O=S(=O)(c1cccc2ccccc12)n1nnc2ccccc21`, the “inhibition” value was 2.7%. As to `O=C(OCn1cncn1)c1ccc(Cl)cc1Cl`, the “inhibition” value was 0.68%. Same read-out and setting: then `CC(C)(C)OC(=O)N1CCC[C@H]1c1nnc(SC/C=C/c2ccccc2)o1`, with 9.46%; and `Clc1ccc(C2=Nn3c(nnc3-c3cc(-c4ccccc4)n[nH]3)SC2)cc1`, with 8.78%.

Turning to `O=C(O)c1ccc2c(c1)N(Cc1cccc(F)c1)C(=O)CS2`, the result was inactive. Consider `Cc1cc(NS(=O)(=O)c2cc(Cl)sc2Cl)no1`, for which the “inhibition” value is 4.34%. Turning to `O=C(O)c1cc(-c2ccccc2)on1`, the result was inactive.

In the case of `COc1ccc(C(=O)N2CCCC(C(=O)N3CCCCCC3)C2)cc1` (stereo unspecified), the “inhibition” value is 4.05%.

For `Cc1ccc(S(=O)(=O)N(C)CC(O)Cn2c3ccccc3c3ccccc32)cc1` (stereo unspecified), the “inhibition” value was 6.08%.

Take `COc1cc(/C=C2/C(=O)N(c3ccc(Br)cc3)N=C2C)cc(OC)c1OC`: the “inhibition” value is 5.68%. Regarding `CC(=O)Nc1ccc(OCC(=O)N2CCc3ccccc3C2)cc1`, the outcome was inactive. In the case of `CCn1ncc(/C=C/C(=O)NCc2cn(C)nc2C)c1C`, the “inhibition” value was 4.05%. With `Cn1c(=O)cc(SCC(=O)NCCCN2CCOCC2)c2ccccc21`, the result was inactive. Turning to `O=C(c1ccccc1)N1CCN(c2ccc(Cl)cc2)CC1`, the “inhibition” value was 12.8%. Consider `Cc1ccc(-c2nc(-c3ccccc3)no2)cc1`, for which the result was inactive. As to `Cc1cccc(C)c1NC(=O)Cn1c(=O)n(CCCC(=O)NCc2ccco2)c(=O)c2sccc21`, the “inhibition” value is 1.36%. Regarding `NS(=O)(=O)c1ccc(N=Nc2ccc(=O)[nH]c2O)cc1`, the “inhibition” value was 5.01%.

Take `COc1cc(NC(=O)CSCC(=O)N(C)C2CCCCC2)cc(OC)c1`: the “inhibition” value is 1.65%.

Consider `Cc1ccccc1OCC(=O)OCC(=O)c1ccc(OC(=O)c2ccccc2)cc1`, for which the “inhibition” value was 3.67%. Still for that read-out and setting: in the case of `Cc1ccc(Nc2nc(C(=O)NCc3ccco3)cs2)cc1` it was 12.8%; in that of `c1coc(CNc2nc(-c3cccs3)cs2)c1`, 20.6%. As for `COCCOC(=O)CC1=NC(=O)CS1`, the compound was called inactive. On the same count and under the same terms, in the case of `Cc1cc(C(F)F)n2ncc(C(=O)NCc3ccccc3C(F)(F)F)c2n1` it was “inactive”.

Consider `Cc1cc(C)c(Cc2c(C)nc3c(C(=O)NCc4ccco4)cnn3c2C)c(C)c1`, for which the “inhibition” value is 2.73%. For the compound `COc1cc(OC)cc(C(=O)NC(=S)N2CCN(c3ccc(C(F)(F)F)cc3[N+](=O)[O-])CC2)c1`, the “inhibition” value was 2.7%.

In the case of `CSCCC(NC(N)=O)C(=O)NCc1ccc(Cl)cc1` (stereo unspecified), the “inhibition” value is 2.7%. For the compound `COc1ccc(N2C(=O)CC(Sc3nc(C)c4c(n3)CCCC4)C2=O)cc1` (stereo unspecified), the “inhibition” value was 6.08%. For `CC(C)(C)c1ccc(S(=O)(=O)N2CCCCC2)cc1`, the “inhibition” value was 17.3%. Turning to `O=S(=O)(c1ccc(S(=O)(=O)N2CCCC2)cc1)N1CCCCCC1`, the result was inactive.
